Laboratory results from PubChem BioAssay (NCI).
Compounds without any hit were thinned out: in the full panel of roughly 83,000, 20% have a hit.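 In brief: 96-well plates, 48 h treatment, single concentration, percent growth endpoint.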 A number with no mark means an inactive call. Calls of active or inactive are those of the source. The calls were made as follows: active = growth percent below 10; inactive = the rest.

Tests used:
Assay in all cases: NCI-60 one-dose screen, 48 h (100 = growth as untreated, 0 = no growth, -100 = all killed)
Settings in all cases: 10 µM
DU-145 prostate = system: DU-145 prostate
K-562 leukemia = system: K-562 leukemia
MALME-3M melanoma = system: MALME-3M melanoma
MDA-MB-231 breast = system: MDA-MB-231 breast
RXF 393 renal = system: RXF 393 renal
SF-268 CNS = system: SF-268 CNS
SF-295 CNS = system: SF-295 CNS
SF-539 CNS = system: SF-539 CNS
UACC-257 melanoma = system: UACC-257 melanoma
M14 melanoma = system: M14 melanoma

COc1cc(CSc2nc3ccc(C)cc3c(=O)n2-c2ccccc2)cc(OC)c1OC
growth (DU-145 prostate): 29.8%
growth (K-562 leukemia): 10.4%
growth (MALME-3M melanoma): 42.5%
growth (MDA-MB-231 breast): 38%
growth (RXF 393 renal): 14.2%
growth (SF-268 CNS): 47.5%
growth (SF-295 CNS): 32.8%
growth (SF-539 CNS): 3.56% (active)
growth (UACC-257 melanoma): 50.2%
growth (M14 melanoma): 17.2%

Cc1cc(Nc2cccc(F)c2)nc(NCc2ccccc2)n1
growth (DU-145 prostate): 22.8%
growth (K-562 leukemia): 13.3%
growth (MALME-3M melanoma): 43.9%
growth (MDA-MB-231 breast): 20.9%
growth (RXF 393 renal): 76.6%
growth (SF-268 CNS): 40.4%
growth (SF-295 CNS): 16.7%
growth (SF-539 CNS): 56.8%
growth (UACC-257 melanoma): 29.8%
growth (M14 melanoma): 28.5%

CCn1nc(-c2ccc(C(=O)OC)cc2)nc2c(=O)n(C)c(=O)nc1-2
growth (DU-145 prostate): 77.6%
growth (K-562 leukemia): 80.9%
growth (MALME-3M melanoma): 29.1%
growth (MDA-MB-231 breast): 15.8%
growth (RXF 393 renal): 13.9%
growth (SF-268 CNS): 60.7%
growth (SF-295 CNS): 36.8%
growth (SF-539 CNS): 2.03% (active)
growth (UACC-257 melanoma): 105%
growth (M14 melanoma): 78.3%

COc1ccc2nc(NC(=O)Nc3c(F)cccc3F)sc2c1
growth (DU-145 prostate): 105%
growth (K-562 leukemia): 94.5%
growth (MALME-3M melanoma): 105%
growth (MDA-MB-231 breast): 119%
growth (RXF 393 renal): 106%
growth (SF-268 CNS): 109%
growth (SF-295 CNS): 102%
growth (SF-539 CNS): 104%
growth (UACC-257 melanoma): 102%
growth (M14 melanoma): 104%

C#C[C@]1(O)CC[C@H]2[C@@H]3CC[C@H]4CC(F)(F)CC[C@]4(C)[C@H]3CC[C@@]21C
growth (DU-145 prostate): 61.2%
growth (K-562 leukemia): 76.2%
growth (MALME-3M melanoma): 88%
growth (MDA-MB-231 breast): 101%
growth (RXF 393 renal): 86.4%
growth (SF-268 CNS): 92.9%
growth (SF-295 CNS): 69.1%
growth (SF-539 CNS): 54.6%
growth (UACC-257 melanoma): 78.3%
growth (M14 melanoma): 80.4%

CC(=O)OCC(COC(C)=O)(COC(C)=O)COC(C)=O
growth (DU-145 prostate): 103%
growth (K-562 leukemia): 95.4%
growth (MALME-3M melanoma): 94.6%
growth (MDA-MB-231 breast): 105%
growth (RXF 393 renal): 104%
growth (SF-268 CNS): 94.7%
growth (SF-295 CNS): 103%
growth (SF-539 CNS): 111%
growth (UACC-257 melanoma): 103%
growth (M14 melanoma): 108%

CC(C)c1[nH]nc2c(NCc3ccc(-c4ccccn4)cc3)nc(SCCN(C)C)nc12
growth (DU-145 prostate): 11.4%
growth (K-562 leukemia): 5.19% (active)
growth (MALME-3M melanoma): -52.2% (active)
growth (MDA-MB-231 breast): 1.25% (active)
growth (RXF 393 renal): -69.1% (active)
growth (SF-268 CNS): 6.37% (active)
growth (SF-295 CNS): 2.15% (active)
growth (SF-539 CNS): -43.5% (active)
growth (UACC-257 melanoma): -4.44% (active)
growth (M14 melanoma): -32.9% (active)

O=C(NC1CCCC1)c1ccc(N2CCC(NCc3cccc(C(F)(F)F)c3)CC2)cc1
growth (DU-145 prostate): 91.2%
growth (K-562 leukemia): 38%
growth (MALME-3M melanoma): 70.3%
growth (MDA-MB-231 breast): 78.1%
growth (RXF 393 renal): 79.1%
growth (SF-268 CNS): 90.3%
growth (SF-295 CNS): 96.3%
growth (SF-539 CNS): 97.6%
growth (UACC-257 melanoma): 91.3%
growth (M14 melanoma): 77.5%

CCNC(=S)NN
growth (DU-145 prostate): 97.9%
growth (K-562 leukemia): 43.9%
growth (MALME-3M melanoma): 70.4%
growth (MDA-MB-231 breast): 90.5%
growth (RXF 393 renal): 100%
growth (SF-268 CNS): 103%
growth (SF-295 CNS): 89.4%
growth (SF-539 CNS): 100%
growth (UACC-257 melanoma): 56.8%
growth (M14 melanoma): 87.2%

C/C=C\COc1cc(C)c(Cl)cc1Cl
growth (DU-145 prostate): 111%
growth (K-562 leukemia): 114%
growth (MALME-3M melanoma): 95.9%
growth (MDA-MB-231 breast): 111%
growth (RXF 393 renal): 96.2%
growth (SF-268 CNS): 114%
growth (SF-295 CNS): 99%
growth (SF-539 CNS): 104%
growth (UACC-257 melanoma): 92%
growth (M14 melanoma): 112%

COc1ccc(-n2nnc3c(sc4ccccc43)c2=O)cc1
growth (DU-145 prostate): 60.2%
growth (K-562 leukemia): 91.5%
growth (MALME-3M melanoma): 80.6%
growth (MDA-MB-231 breast): 53.8%
growth (RXF 393 renal): 45%
growth (SF-268 CNS): 53.1%
growth (SF-295 CNS): 42.3%
growth (SF-539 CNS): 54.7%
growth (UACC-257 melanoma): 80.8%
growth (M14 melanoma): 86.5%

c1ccc(OCCC[P+](c2ccccc2)(c2ccccc2)c2ccccc2)cc1
growth (DU-145 prostate): 21.4%
growth (K-562 leukemia): 1.76% (active)
growth (MALME-3M melanoma): 16.5%
growth (MDA-MB-231 breast): 11.9%
growth (RXF 393 renal): 31.6%
growth (SF-268 CNS): 18%
growth (SF-295 CNS): -30.7% (active)
growth (SF-539 CNS): 13.6%
growth (UACC-257 melanoma): -10.9% (active)
growth (M14 melanoma): 14.1%

COc1cccc(C2(C)Nc3ccccc3-c3nc4ccccc4n32)c1 (stereo not given)
growth (DU-145 prostate): 112%
growth (K-562 leukemia): 100%
growth (MALME-3M melanoma): 108%
growth (MDA-MB-231 breast): 101%
growth (RXF 393 renal): 111%
growth (SF-268 CNS): 110%
growth (SF-295 CNS): 94.6%
growth (SF-539 CNS): 105%
growth (UACC-257 melanoma): 110%
growth (M14 melanoma): 102%

O=C(NCCCl)c1cc(Cl)cc(Cl)c1
growth (DU-145 prostate): 111%
growth (K-562 leukemia): 101%
growth (MALME-3M melanoma): 97.8%
growth (MDA-MB-231 breast): 121%
growth (RXF 393 renal): 114%
growth (SF-268 CNS): 112%
growth (SF-295 CNS): 92.4%
growth (SF-539 CNS): 101%
growth (UACC-257 melanoma): 91.8%
growth (M14 melanoma): 116%
